Data on 10 molecules can be found in PMC12529666, “Dysregulation of AGO2-miRNA dynamics underlies the AGO2-associated Lessel–Kreienkamp syndrome”.

Sequences and labels used below:
B1: ACGTCCCA (ssRNA)
RNA 1: GAGUUCUACAGUCCGACGAUCCCAACACGUCCCACACCUGGAAUUCUCGGGUGCCAA
RNA 2: UGGAGUGUGACAAUGGUGUUUG
DNA 1: GATCGTCGGACTGTAGAACTC
DNA 2: TTGGCACCCGAGAATTCCA
modifications: constant regions annealed to DNA blockers; guide miR-122 5' phosphate
B2: GCGTCCCA (ssRNA)
RNA 1: B1 RNA 1 with A27G
RNA 2: UGGAGUGUGACAAUGGUGUUUG
DNA 1: GATCGTCGGACTGTAGAACTC
DNA 2: TTGGCACCCGAGAATTCCA
modifications: constant regions annealed to DNA blockers; guide miR-122 5' phosphate
B3: ATATTCCA (ssRNA)
RNA 1: B1 RNA 1 with C28U, G29A, C31U
RNA 2: UGGAGUGUGACAAUGGUGUUUG
DNA 1: GATCGTCGGACTGTAGAACTC
DNA 2: TTGGCACCCGAGAATTCCA
modifications: constant regions annealed to DNA blockers; guide miR-122 5' phosphate
B4: ATATTTTA (ssRNA)
RNA 1: B1 RNA 1 with C28U, G29A, C31U, C32U, C33U
RNA 2: UGGAGUGUGACAAUGGUGUUUG
DNA 1: GATCGTCGGACTGTAGAACTC
DNA 2: TTGGCACCCGAGAATTCCA
modifications: constant regions annealed to DNA blockers; guide miR-122 5' phosphate
B5: GTATCTCA (ssRNA)
RNA 1: B1 RNA 1 with A27G, C28U, G29A, C32U
RNA 2: UGGAGUGUGACAAUGGUGUUUG
DNA 1: GATCGTCGGACTGTAGAACTC
DNA 2: TTGGCACCCGAGAATTCCA
modifications: constant regions annealed to DNA blockers; guide miR-122 5' phosphate
B6: GCACCTTA (ssRNA)
RNA 1: B1 RNA 1 with A27G, G29A, U30C, C32U, C33U
RNA 2: UGGAGUGUGACAAUGGUGUUUG
DNA 1: GATCGTCGGACTGTAGAACTC
DNA 2: TTGGCACCCGAGAATTCCA
modifications: constant regions annealed to DNA blockers; guide miR-122 5' phosphate
B7: GTACCTCA (ssRNA)
RNA 1: B1 RNA 1 with A27G, C28U, G29A, U30C, C32U
RNA 2: UGGAGUGUGACAAUGGUGUUUG
DNA 1: GATCGTCGGACTGTAGAACTC
DNA 2: TTGGCACCCGAGAATTCCA
modifications: constant regions annealed to DNA blockers; guide miR-122 5' phosphate
B8: GTGTCCCA (ssRNA)
RNA 1: B1 RNA 1 with A27G, C28U
RNA 2: UGGAGUGUGACAAUGGUGUUUG
DNA 1: GATCGTCGGACTGTAGAACTC
DNA 2: TTGGCACCCGAGAATTCCA
modifications: constant regions annealed to DNA blockers; guide miR-122 5' phosphate
B9: GCGCCTTA (ssRNA)
RNA 1: B1 RNA 1 with A27G, U30C, C32U, C33U
RNA 2: UGGAGUGUGACAAUGGUGUUUG
DNA 1: GATCGTCGGACTGTAGAACTC
DNA 2: TTGGCACCCGAGAATTCCA
modifications: constant regions annealed to DNA blockers; guide miR-122 5' phosphate
B10: GCGTTTCA (ssRNA)
RNA 1: B1 RNA 1 with A27G, C31U, C32U
RNA 2: UGGAGUGUGACAAUGGUGUUUG
DNA 1: GATCGTCGGACTGTAGAACTC
DNA 2: TTGGCACCCGAGAATTCCA
modifications: constant regions annealed to DNA blockers; guide miR-122 5' phosphate

Residue numbers refer to the chain shown, from its start.

Sequence of AGO2 A367P (Q9UKV8 whole entry A367P/S387D/S824A/S828D/S831D/S834A): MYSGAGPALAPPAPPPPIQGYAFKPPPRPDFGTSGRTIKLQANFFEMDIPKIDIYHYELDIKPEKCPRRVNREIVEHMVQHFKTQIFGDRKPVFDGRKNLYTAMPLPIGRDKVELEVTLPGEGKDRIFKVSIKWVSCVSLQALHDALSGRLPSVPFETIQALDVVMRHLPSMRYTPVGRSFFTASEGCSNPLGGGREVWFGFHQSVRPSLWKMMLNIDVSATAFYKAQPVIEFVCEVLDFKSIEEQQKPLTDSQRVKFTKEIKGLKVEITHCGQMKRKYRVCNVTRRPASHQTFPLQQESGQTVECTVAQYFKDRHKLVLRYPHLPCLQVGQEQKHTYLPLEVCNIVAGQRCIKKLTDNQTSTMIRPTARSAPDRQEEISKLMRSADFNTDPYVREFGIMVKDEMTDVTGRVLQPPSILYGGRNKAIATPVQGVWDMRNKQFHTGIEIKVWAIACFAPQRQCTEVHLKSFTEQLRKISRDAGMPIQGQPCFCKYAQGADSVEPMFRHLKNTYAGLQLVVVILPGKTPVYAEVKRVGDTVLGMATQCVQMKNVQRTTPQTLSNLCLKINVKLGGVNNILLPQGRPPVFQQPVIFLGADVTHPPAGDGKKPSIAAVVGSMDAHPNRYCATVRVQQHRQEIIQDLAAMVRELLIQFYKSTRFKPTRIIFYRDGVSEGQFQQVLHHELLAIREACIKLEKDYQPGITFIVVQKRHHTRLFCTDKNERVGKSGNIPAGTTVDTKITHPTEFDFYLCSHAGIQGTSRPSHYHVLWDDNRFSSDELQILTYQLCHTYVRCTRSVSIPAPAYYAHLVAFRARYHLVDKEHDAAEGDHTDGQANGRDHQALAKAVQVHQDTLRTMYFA
Sequence of AGO2 L192P (Q9UKV8 whole entry L192P/S387D/S824A/S828D/S831D/S834A): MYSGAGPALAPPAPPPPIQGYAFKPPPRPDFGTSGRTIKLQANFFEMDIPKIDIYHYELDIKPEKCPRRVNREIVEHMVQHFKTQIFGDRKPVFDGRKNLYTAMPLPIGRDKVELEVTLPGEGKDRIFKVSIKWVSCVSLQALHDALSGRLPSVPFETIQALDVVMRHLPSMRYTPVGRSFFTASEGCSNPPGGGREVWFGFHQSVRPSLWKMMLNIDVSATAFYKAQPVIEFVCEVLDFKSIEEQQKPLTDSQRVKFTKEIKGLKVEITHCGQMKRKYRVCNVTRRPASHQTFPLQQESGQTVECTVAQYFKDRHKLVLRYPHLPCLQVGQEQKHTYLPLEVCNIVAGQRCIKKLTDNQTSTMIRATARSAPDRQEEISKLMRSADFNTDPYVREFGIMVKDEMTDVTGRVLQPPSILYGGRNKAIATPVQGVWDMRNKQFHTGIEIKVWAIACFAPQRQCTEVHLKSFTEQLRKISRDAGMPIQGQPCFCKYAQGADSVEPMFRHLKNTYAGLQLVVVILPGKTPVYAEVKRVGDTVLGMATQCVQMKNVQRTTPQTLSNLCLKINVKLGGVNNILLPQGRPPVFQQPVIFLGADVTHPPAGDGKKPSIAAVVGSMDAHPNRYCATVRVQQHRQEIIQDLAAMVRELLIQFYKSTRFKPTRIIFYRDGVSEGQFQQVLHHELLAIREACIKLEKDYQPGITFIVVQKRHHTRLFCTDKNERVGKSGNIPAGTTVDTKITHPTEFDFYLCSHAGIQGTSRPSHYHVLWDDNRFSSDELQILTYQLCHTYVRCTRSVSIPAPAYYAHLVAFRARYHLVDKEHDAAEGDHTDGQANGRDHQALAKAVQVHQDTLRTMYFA
Sequence of AGO2 WT (phosphosite mutant background) (Q9UKV8 whole entry S387D/S824A/S828D/S831D/S834A): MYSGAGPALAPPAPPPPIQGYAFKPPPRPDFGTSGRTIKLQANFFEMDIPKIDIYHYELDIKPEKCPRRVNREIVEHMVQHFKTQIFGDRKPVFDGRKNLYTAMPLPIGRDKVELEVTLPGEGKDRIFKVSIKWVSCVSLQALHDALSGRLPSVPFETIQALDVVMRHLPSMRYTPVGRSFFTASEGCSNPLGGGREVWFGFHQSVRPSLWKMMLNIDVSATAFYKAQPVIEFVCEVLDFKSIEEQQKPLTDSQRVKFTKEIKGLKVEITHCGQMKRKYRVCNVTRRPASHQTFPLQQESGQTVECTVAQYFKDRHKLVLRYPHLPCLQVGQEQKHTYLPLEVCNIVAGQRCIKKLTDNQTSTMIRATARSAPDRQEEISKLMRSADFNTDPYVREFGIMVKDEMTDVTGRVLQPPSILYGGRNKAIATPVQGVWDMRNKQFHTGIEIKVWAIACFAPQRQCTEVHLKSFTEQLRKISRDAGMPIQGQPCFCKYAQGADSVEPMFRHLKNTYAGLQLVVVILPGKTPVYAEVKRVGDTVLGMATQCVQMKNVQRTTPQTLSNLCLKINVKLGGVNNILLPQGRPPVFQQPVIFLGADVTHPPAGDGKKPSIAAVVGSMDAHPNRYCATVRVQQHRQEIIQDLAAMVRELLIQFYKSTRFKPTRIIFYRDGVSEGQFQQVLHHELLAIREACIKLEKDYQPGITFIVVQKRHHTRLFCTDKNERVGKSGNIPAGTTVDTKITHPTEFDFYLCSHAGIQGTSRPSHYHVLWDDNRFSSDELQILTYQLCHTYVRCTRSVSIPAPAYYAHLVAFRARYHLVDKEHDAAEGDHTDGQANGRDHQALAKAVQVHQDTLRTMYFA
Sequence of AGO2 F182del (Q9UKV8 other isoform, or with tags, fused parts or gaps S387D;S824A;S828D;S831D;S834A;del182-182): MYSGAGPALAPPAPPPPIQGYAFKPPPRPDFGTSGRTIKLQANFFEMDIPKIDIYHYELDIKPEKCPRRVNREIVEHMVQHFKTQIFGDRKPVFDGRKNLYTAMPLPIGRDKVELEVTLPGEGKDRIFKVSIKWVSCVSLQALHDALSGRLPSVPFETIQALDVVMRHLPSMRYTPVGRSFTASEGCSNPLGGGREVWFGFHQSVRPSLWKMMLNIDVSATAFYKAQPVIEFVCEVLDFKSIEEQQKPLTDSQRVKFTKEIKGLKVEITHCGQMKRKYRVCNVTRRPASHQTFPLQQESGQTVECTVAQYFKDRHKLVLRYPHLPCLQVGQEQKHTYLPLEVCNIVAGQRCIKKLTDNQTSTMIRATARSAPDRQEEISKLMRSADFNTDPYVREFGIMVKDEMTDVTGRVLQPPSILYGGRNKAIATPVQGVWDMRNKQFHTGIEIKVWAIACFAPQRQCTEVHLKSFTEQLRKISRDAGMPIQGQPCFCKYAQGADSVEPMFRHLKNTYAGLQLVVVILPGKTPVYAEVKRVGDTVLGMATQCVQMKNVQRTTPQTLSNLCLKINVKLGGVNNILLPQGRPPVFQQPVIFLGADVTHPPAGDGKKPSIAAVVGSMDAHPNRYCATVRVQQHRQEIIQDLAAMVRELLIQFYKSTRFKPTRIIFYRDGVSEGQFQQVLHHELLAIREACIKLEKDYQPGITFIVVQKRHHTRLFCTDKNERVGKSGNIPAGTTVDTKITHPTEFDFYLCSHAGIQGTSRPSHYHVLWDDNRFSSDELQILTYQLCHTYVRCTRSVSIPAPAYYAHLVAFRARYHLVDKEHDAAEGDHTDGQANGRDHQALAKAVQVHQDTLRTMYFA
Sequence of AGO2 T357M (Q9UKV8 whole entry T357M/S387D/S824A/S828D/S831D/S834A): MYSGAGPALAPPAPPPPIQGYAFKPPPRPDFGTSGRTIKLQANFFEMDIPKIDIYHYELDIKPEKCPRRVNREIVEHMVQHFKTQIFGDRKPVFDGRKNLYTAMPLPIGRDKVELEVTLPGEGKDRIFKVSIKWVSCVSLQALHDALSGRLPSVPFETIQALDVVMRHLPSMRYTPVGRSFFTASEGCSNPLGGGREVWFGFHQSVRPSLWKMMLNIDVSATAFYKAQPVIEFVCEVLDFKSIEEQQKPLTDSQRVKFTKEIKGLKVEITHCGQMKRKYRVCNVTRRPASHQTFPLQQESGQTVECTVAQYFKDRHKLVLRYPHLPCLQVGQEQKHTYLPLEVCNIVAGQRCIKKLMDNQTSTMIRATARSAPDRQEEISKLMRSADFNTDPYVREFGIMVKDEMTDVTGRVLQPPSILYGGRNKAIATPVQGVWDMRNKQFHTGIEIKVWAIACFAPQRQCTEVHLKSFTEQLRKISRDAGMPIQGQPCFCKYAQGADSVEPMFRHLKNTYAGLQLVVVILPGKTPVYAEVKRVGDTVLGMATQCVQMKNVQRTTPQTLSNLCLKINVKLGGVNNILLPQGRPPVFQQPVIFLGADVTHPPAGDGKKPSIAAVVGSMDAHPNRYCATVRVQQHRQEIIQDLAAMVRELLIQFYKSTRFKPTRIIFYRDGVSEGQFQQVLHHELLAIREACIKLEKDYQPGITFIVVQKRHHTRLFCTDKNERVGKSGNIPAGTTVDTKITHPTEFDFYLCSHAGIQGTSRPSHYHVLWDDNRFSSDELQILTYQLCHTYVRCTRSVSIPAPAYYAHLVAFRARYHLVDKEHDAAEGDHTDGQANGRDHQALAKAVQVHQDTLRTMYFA

The first assay deals with AGO2 WT (phosphosite mutant background) (Homo sapiens, UniProt Q9UKV8 1-859, S387D;S824A;S828D;S831D;S834A). In words: RNA Bind-n-Seq (nitrocellulose filter binding and sequencing); miR-122 guide loaded in AGO2; 60 min incubation; 30 mM Tris pH 8.0, 100 mM potassium acetate, 2 mM magnesium acetate, 0.5 mM TCEP, 0.005% NP-40, 0.01 mg/ml yeast tRNA; 3 nM AGO2-miR-122, 100 nM RNA library; 60; high values mean tight binding. To be noted: protein: recombinant; tags: His6 (N-terminal, pFastBac HTA). The procedure, abridged:
(§1)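 His-tagged AGO2 was expressed in Sf9 insect cells by baculovirus, loaded with a synthetic guide RNA, and purified by Ni-NTA and a biotinylated capture oligo. Bound RNA was extracted, reverse-transcribed, barcode-amplified and Illumina-sequenced. Fold enrichment is each sequence's read fraction divided by its input-library read fraction.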
As for B1, the binding signal is 0.127 fold enrichment over input.

Consider B2, for which the binding signal was 0.126 fold enrichment over input.

Turning to B3, the binding signal was 0.121 fold enrichment over input.

As to B4, the binding signal is 0.127 fold enrichment over input.

Take B5: the binding signal was 0.141 fold enrichment over input.

Take B6: the binding signal is 0.132 fold enrichment over input.

With B7, the binding signal was 0.149 fold enrichment over input.

Take B8: the binding signal is 0.125 fold enrichment over input.

For the molecule B9, the binding signal was 0.125 fold enrichment over input.

For the molecule B10, the binding signal was 0.125 fold enrichment over input.

A further assay has as its target AGO2 L192P (Homo sapiens, UniProt Q9UKV8 1-859, L192P;S387D;S824A;S828D;S831D;S834A). The description is as above. The following applies: protein: recombinant; tags: His6 (N-terminal, pFastBac HTA). The procedure, abridged:
as §1
With B1, the binding signal was 0.569 fold enrichment over input.

Regarding B2, the binding signal is 0.51 fold enrichment over input.

Take B3: the binding signal is 0.564 fold enrichment over input.

Regarding B4, the binding signal is 0.509 fold enrichment over input.

On to B5, for which the binding signal is 0.597 fold enrichment over input.

On to B6, for which the binding signal is 0.59 fold enrichment over input.

Consider B7, for which the binding signal is 0.573 fold enrichment over input.

For the molecule B8, the binding signal was 0.479 fold enrichment over input.

B9: the binding signal was 0.5 fold enrichment over input.

For B10, the binding signal is 0.513 fold enrichment over input.

For a further assay, the target named is AGO2 A367P (Homo sapiens, UniProt Q9UKV8 1-859, A367P;S387D;S824A;S828D;S831D;S834A). The assay is described as above. The following applies: protein: recombinant; tags: His6 (N-terminal, pFastBac HTA). The procedure, abridged:
as §1
Turning to B1, the binding signal is 0.255 fold enrichment over input.

With B2, the binding signal is 0.215 fold enrichment over input.

In the case of B3, the binding signal was 0.22 fold enrichment over input.

With B4, the binding signal was 0.189 fold enrichment over input.

Turning to B5, the binding signal is 0.455 fold enrichment over input.

As for B6, the binding signal was 0.307 fold enrichment over input.

Consider B7, for which the binding signal is 0.44 fold enrichment over input.

B8: the binding signal was 0.249 fold enrichment over input.

For B9, the binding signal is 0.194 fold enrichment over input.

For B10, the binding signal is 0.227 fold enrichment over input.

The target in another assay is AGO2 T357M (Homo sapiens, UniProt Q9UKV8 1-859, T357M;S387D;S824A;S828D;S831D;S834A). The description is as above. To be noted: protein: recombinant; tags: His6 (N-terminal, pFastBac HTA). The procedure, abridged:
as §1
As to B1, the binding signal is 0.637 fold enrichment over input.

Consider B2, for which the binding signal was 0.751 fold enrichment over input.

Turning to B3, the binding signal was 0.646 fold enrichment over input.

As for B4, the binding signal is 0.697 fold enrichment over input.

B5: the binding signal is 0.579 fold enrichment over input.

Consider B6, for which the binding signal is 0.657 fold enrichment over input.

Regarding B7, the binding signal was 0.601 fold enrichment over input.

For B8, the binding signal was 0.602 fold enrichment over input.

With B9, the binding signal was 0.763 fold enrichment over input.

As for B10, the binding signal is 0.632 fold enrichment over input.

In another assay the target is AGO2 F182del (Homo sapiens, UniProt Q9UKV8 1-859, S387D;S824A;S828D;S831D;S834A;del182-182). The description is as above. The following applies: protein: recombinant; tags: His6 (N-terminal, pFastBac HTA). The procedure, abridged:
as §1
B1: the binding signal was 0.446 fold enrichment over input.

Consider B2, for which the binding signal is 0.169 fold enrichment over input.

B3: the binding signal is 0.372 fold enrichment over input.

As to B5, the binding signal was 1.35 fold enrichment over input.

In the case of B6, the binding signal was 0.717 fold enrichment over input.

B7: the binding signal was 1.57 fold enrichment over input.

With B8, the binding signal was 0.268 fold enrichment over input.

B10: the binding signal is 0.326 fold enrichment over input.
